# According to PubChem BioAssay (NCI):
# About 83,000 compounds went through this panel and 20% of them were active in at least one assay; those are over-represented in the sample as a whole.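 Plates (96-well) were seeded with cells, treated with compound at one concentration, and incubated for 48 hours before percent growth was determined.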 Unmarked numbers belong to inactive results. Activity calls are given as the source filed them. Rule for the calls: active = growth percent below 10; inactive = the rest.
# What was measured:
# Assay in all cases: NCI-60 one-dose screen, 48 h (100 = growth as untreated, 0 = no growth, -100 = all killed)
# Conditions in all cases: 10 µM unless noted
# [1] = tested on: NCI-H23 lung
# [2] = tested on: NCI-H226 lung
# [3] = tested on: NCI-H322M lung
# [4] = tested on: HOP-62 NSCLC
# [5] = tested on: NCI-H460 lung
# [6] = tested on: HOP-92 NSCLC
# [7] = tested on: NCI-H522 lung
# [8] = tested on: A549/ATCC NSCLC
# [9] = tested on: 786-0 renal
# [10] = tested on: COLO 205 colon
Compound,growth [1],growth [2],growth [3],growth [4],growth [5],growth [6],growth [7],growth [8],growth [9],growth [10]
O=C(NCCOCCOCCNc1cccc2c1C(=O)N(C1CCCNC1=O)C2=O)c1cc2c(o1)C(=O)c1ccccc1C2=O (stereo not given),-42.8% (active),-79.8% (active),-62.1% (active),-65.2% (active),-70.7% (active),22.2%,-52.7% (active),-45.5% (active),3.9% (active),–
O=C1Nc2ccc(Cl)cc2/C1=N/N=C/c1c[nH]c2ccccc12,86.1%,81.9%,75.5%,80.4%,72%,93.1%,73.2%,87.2%,95.8%,–
Cc1cc(NS(=O)(=O)c2ccccc2)c(OS(=O)(=O)c2ccccc2)cc1C,98.6%,101%,110%,105%,106%,88.1%,97.4%,104%,112%,–
NS(=O)(=O)c1cn(-c2ncnc3nc[nH]c23)ccc1=O,94.2%,78%,94.5%,94.9%,112%,82.7%,51.2%,36%,96.9%,–
COc1ccc(/C(C)=C(\c2ccc(Cl)cc2)c2ccc(OCCN3CCCC3)cc2)cc1F,55.1%,69.3%,62.2%,-17.6% (active),-55.6% (active),65.8%,71.1%,42.2%,4.18% (active),–
CN1CCN(c2ccc3nc(/N=C/c4ccc5sc(-c6ccc([N+](=O)[O-])cc6)nc5c4)sc3c2)CC1,99.4%,97.9%,105%,120%,103%,111%,95%,98.6%,101%,–
Cn1ccnc1C(=O)/C=C/c1ccc(C(=O)Nc2ccc(S(F)(F)(F)(F)F)cc2)cc1,17.8%,43.9%,15.4%,24.4%,-4.08% (active),95.8%,42.9%,31.5%,15.9%,9.14% (active)
O=C(O)c1ccc(CO)o1,110%,106%,105%,113%,101%,91.5%,86.4%,93.6%,77.8%,115%
CC(=O)OCCc1ccccc1,86.9%,108%,103%,78.1%,110%,85.7%,84.7%,107%,91.8%,–
Nc1c(C(=O)c2ccccc2)nnc2ncnn12,95.6%,94.5%,98.2%,97%,106%,95.2%,88.5%,95.2%,97.2%,103%
CC(=O)Nc1ccc(-c2cc3c(NCc4ccc(F)cc4)ncnc3s2)cc1,77.5%,78.4%,82.7%,58%,77.3%,76%,56.6%,83.9%,82.7%,106%
CC(C)c1ccc(C(=O)OC(=O)c2ccc(C(C)C)cc2)cc1,86.4%,97.9%,88.8%,86.2%,96.3%,87.8%,85.3%,103%,95.8%,–
CC1(C)N=C(N)N=C(N)N1c1cccc(CN)c1,93.2%,92.7%,94.3%,92.3%,111%,80.5%,80.7%,91%,99.1%,–
C=CC(=O)N[C@@H](Cc1ccc(-c2cc(Cl)cc(Cl)c2)cc1)[C@@H](O)[C@H](O)C(=O)O,99.9%,84.9%,105%,79%,105%,93.9%,67.7%,79%,98.6%,–
CCN(CC)CC(=O)Nc1cccc(C(=O)OC(C)C)c1,92.1%,96.5%,96.8%,92.2%,112%,82%,66.3%,93.7%,79.8%,–
O=C1CCC(N2C(=O)c3cccc(NCCCC4CCN(CCNC(=O)c5cc6c(o5)C(=O)c5ccccc5C6=O)CC4)c3C2=O)C(=O)N1 (stereo not given),-59.6% (active),-69.2% (active),-98.8% (active),-52.9% (active),-71.1% (active),49%,-51.7% (active),-41.9% (active),-26.2% (active),–
COc1cc(-c2ccc(-c3ccc(C(=N)N)nc3)s2)cc(OC)c1OC,72.2%,102%,70.3%,67.9%,25.7%,49%,77%,61.3%,40.3%,–
COc1cc(/C=C/C(=O)c2cccc(-n3cc(-c4ccccc4)[nH]c3=O)c2)cc(OC)c1OC,-27.4% (active),24.9%,33%,7.01% (active),-68.5% (active),24.3%,-64.5% (active),27.1%,-63.4% (active),–
COc1ccc(-n2nnc(C(=O)NCCc3c[nH]c4ccc(F)cc34)c2C)cc1,98.5%,97.9%,101%,86.5%,100%,87.6%,76.1%,82%,99.6%,111%
COc1ccc(N=c2nc3sc4cc(Cl)ccc4n3c(N)c2C#N)cc1,66.5%,24.4%,93.4%,102%,102%,88.4%,88.6%,62.4%,22.1%,–
CNC1(C#N)CCN(Cc2ccccc2)CC1,97.6%,104%,336%,87.2%,108%,85.1%,90.1%,98.1%,73.1%,–
CC(C)(C)Nc1c(-c2c3ccccc3cc3ccccc23)nc2ccccn12,77.4%,83.9%,71.2%,65.1%,77%,45%,59.1%,49.4%,72%,–
COc1cc(-c2cccc([N+](=O)[O-])c2)c(-c2nc(-c3ccccc3)c(-c3ccccc3)n2C2CC2)cc1OC,68%,62.5%,71.9%,92.6%,55.5%,34.6%,44%,44.7%,73.3%,–
COc1ccc(/C=C2\C=C(c3ccccc3)N(CCc3ccccc3)C2=O)cc1OC,68.4%,29.7%,8.42% (active),-30% (active),20.5%,-4.05% (active),42.5%,32.9%,8.93% (active),–
C=C1C(=O)O[C@H]2[C@H]1CC/C(COC(=O)/C=C\C(=O)NCc1ccc(Cn3c(=O)sn(-c4ccc(C#N)cc4)c3=O)cc1)=C\CC[C@@]1(C)O[C@@H]21,-80.4% (active),-69.5% (active),-46.6% (active),-37.3% (active),-68.7% (active),-65.8% (active),-47.5% (active),-21.4% (active),-75.8% (active),-55.4% (active)
CC1=CC(=O)C(C(C)C)=CC1=Nc1cc(Br)c(O)c(Br)c1,25.7%,84.1%,53.6%,12.7%,5.15% (active),35.5%,55%,28.2%,9.71% (active),144%
COc1ccc(/C=C2\COc3ccc(O)c(O)c3C2=O)c(OC)c1,78.8%,92.4%,73.7%,72.9%,72.4%,91.5%,-17% (active),62.9%,61.1%,107%
COc1ccc(OC)c(Nc2nc3nonc3nc2Nc2cc(OC)ccc2OC)c1,50%,50.3%,68.6%,-12.8% (active),22%,13.2%,37.7%,20.7%,-23.8% (active),–
C[C@]12CCC(=O)C[C@H]1CC[C@@H]1[C@@H]2CC[C@@]2(C)[C@H]1CC[C@]2(O)C(=O)CO,107%,94.2%,103%,105%,107%,93.2%,89.4%,122%,105%,100%
